# Experiments:
# [1] = target: Death-associated protein kinase 1 (Homo sapiens) (UniProt P53355); details: at 10 µM
# [2] = target: Death-associated protein kinase 2 (Homo sapiens) (UniProt Q9UIK4); details: at 1 µM
# [3] = target: Death-associated protein kinase 2 (Homo sapiens) (UniProt Q9UIK4); details: at 10 µM
# [4] = target: T1, Serine/threonine-protein kinase DCLK2 (Homo sapiens) (UniProt Q8N568); details: at 1 µM
# T1 sequence (whole entry): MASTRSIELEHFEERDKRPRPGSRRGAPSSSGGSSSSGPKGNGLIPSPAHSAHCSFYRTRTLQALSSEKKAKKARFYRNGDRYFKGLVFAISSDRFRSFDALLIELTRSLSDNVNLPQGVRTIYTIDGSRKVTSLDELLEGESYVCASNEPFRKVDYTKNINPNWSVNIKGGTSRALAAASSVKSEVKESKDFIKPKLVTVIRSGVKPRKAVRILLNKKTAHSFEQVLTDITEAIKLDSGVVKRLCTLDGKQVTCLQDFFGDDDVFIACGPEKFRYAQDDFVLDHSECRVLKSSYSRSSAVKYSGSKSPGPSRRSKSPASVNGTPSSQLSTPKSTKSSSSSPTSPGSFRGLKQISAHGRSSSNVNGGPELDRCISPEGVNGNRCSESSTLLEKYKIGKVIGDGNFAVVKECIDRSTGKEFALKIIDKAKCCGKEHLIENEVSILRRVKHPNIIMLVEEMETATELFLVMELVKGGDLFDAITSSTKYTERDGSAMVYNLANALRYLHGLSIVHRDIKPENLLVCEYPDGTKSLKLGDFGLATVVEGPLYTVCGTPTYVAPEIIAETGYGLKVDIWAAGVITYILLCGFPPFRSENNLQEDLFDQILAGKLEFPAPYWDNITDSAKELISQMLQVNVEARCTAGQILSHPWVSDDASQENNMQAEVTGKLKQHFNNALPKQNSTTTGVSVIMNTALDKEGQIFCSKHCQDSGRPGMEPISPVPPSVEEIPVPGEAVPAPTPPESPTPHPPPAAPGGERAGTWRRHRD
# [5] = target: T1, Serine/threonine-protein kinase DCLK2 (Homo sapiens); details: at 10 µM
# [6] = target: T2, Discoidin domain-containing receptor 2 (Homo sapiens) (UniProt Q16832); details: at 1 µM
# T2 sequence (whole entry): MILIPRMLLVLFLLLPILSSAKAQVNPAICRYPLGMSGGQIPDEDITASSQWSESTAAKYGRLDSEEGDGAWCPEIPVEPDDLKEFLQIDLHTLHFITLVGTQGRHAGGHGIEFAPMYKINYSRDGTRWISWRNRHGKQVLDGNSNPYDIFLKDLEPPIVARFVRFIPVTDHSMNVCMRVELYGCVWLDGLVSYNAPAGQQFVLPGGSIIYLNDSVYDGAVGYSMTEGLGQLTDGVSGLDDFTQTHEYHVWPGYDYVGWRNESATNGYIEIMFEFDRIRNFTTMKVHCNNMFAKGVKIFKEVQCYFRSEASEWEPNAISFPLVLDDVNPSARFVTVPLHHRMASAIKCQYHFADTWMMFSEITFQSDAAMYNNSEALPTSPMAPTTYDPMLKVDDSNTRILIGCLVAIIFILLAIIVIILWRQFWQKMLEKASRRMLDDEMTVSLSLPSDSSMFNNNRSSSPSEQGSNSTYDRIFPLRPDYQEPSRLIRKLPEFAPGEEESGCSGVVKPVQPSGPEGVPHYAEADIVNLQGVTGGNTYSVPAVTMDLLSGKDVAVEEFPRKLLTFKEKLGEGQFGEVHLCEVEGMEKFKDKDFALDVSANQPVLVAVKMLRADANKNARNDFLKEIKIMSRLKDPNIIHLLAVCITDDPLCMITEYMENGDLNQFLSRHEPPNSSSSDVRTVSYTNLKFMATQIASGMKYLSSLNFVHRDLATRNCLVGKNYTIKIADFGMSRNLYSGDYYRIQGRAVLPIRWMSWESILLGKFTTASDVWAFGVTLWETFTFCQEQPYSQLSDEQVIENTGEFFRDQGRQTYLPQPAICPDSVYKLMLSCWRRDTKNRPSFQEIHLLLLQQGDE
# [7] = target: T2, Discoidin domain-containing receptor 2 (Homo sapiens); details: at 10 µM
# [8] = target: T3, Myotonin-protein kinase (Homo sapiens) (UniProt Q09013); details: at 1 µM
# T3 sequence (whole entry): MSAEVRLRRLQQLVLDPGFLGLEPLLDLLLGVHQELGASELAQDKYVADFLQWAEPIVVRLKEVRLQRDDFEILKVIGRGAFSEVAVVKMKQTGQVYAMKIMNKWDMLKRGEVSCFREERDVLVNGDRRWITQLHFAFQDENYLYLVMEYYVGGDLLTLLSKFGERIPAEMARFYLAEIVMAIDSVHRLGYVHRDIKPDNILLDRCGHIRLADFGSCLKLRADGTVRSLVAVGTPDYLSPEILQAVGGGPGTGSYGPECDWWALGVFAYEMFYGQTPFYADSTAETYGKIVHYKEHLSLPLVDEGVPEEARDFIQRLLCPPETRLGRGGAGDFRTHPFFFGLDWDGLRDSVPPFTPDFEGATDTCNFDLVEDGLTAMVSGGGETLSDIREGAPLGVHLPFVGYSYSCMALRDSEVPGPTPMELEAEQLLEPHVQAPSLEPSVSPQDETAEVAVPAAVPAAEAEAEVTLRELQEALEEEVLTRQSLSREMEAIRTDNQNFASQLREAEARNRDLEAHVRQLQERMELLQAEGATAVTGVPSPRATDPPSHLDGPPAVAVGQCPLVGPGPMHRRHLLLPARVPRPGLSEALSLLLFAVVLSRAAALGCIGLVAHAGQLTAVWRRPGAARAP
# [9] = target: T3, Myotonin-protein kinase (Homo sapiens); details: at 10 µM
# [10] = target: T4, Serine/threonine-protein kinase 17A (Homo sapiens) (UniProt Q9UEE5); details: at 1 µM
# T4 sequence (whole entry): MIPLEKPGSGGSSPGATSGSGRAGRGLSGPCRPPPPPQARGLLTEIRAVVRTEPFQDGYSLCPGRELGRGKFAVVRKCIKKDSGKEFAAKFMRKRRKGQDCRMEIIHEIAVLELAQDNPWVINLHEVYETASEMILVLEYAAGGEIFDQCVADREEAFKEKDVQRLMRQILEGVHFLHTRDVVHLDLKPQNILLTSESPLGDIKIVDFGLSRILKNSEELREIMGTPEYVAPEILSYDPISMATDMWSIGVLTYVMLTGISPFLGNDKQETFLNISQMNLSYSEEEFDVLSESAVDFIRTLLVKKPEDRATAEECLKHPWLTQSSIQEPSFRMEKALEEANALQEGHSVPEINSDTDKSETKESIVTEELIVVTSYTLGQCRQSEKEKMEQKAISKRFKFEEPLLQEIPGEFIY
# [11] = target: T4, Serine/threonine-protein kinase 17A (Homo sapiens); details: at 10 µM
# [12] = target: T5, Dual specificity tyrosine-phosphorylation-regulated kinase 2 (Homo sapiens) (UniProt Q92630); details: at 1 µM
# T5 sequence (whole entry): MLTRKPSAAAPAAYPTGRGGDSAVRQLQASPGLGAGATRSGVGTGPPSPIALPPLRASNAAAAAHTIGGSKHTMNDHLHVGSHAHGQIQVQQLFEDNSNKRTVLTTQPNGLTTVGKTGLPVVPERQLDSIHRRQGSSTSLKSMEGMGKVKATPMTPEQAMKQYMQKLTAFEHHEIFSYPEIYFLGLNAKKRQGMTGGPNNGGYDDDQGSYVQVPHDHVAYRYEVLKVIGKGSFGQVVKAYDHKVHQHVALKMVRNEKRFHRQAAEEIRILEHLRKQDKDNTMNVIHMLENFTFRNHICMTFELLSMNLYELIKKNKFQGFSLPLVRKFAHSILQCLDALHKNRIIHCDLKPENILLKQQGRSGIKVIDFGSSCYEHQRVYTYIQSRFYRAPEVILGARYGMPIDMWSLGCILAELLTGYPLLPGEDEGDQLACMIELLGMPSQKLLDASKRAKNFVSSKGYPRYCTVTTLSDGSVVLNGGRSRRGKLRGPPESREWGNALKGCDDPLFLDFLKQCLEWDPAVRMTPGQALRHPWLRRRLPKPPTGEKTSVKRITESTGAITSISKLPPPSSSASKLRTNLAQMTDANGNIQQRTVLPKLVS
# [13] = target: T5, Dual specificity tyrosine-phosphorylation-regulated kinase 2 (Homo sapiens); details: at 10 µM
# [14] = target: T6, Ephrin type-A receptor 1 (Homo sapiens) (UniProt P21709); details: at 1 µM
# T6 sequence (whole entry): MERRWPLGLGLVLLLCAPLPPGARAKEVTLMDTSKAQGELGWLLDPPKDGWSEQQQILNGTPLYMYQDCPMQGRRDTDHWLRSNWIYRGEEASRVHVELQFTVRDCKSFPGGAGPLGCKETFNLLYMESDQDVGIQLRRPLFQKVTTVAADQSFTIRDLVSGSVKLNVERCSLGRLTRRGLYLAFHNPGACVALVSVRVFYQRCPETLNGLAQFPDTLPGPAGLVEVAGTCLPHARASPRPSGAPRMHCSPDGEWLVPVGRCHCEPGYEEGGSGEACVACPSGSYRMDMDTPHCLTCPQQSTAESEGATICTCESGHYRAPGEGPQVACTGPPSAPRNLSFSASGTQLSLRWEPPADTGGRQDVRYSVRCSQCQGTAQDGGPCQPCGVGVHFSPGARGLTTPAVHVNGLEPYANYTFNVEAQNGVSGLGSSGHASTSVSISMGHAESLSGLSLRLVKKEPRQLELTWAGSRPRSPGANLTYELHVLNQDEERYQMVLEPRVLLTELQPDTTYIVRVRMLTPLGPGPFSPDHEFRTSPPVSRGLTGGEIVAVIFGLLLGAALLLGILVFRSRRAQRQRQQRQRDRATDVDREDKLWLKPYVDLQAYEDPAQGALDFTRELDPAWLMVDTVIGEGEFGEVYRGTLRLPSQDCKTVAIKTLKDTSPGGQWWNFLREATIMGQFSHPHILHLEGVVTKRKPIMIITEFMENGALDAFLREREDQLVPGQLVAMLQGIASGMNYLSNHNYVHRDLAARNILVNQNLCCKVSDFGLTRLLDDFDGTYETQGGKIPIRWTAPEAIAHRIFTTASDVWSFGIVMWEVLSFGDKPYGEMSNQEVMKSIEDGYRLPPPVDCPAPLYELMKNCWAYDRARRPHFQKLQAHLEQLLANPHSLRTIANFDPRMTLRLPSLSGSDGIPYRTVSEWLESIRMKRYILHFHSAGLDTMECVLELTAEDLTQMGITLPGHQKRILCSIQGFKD
# [15] = target: T6, Ephrin type-A receptor 1 (Homo sapiens); details: at 10 µM
# [16] = target: Ephrin type-A receptor 2 (Homo sapiens) (UniProt P29317); details: at 1 µM
# Sequence of Ephrin type-A receptor 2 (Homo sapiens) (P29317 whole entry): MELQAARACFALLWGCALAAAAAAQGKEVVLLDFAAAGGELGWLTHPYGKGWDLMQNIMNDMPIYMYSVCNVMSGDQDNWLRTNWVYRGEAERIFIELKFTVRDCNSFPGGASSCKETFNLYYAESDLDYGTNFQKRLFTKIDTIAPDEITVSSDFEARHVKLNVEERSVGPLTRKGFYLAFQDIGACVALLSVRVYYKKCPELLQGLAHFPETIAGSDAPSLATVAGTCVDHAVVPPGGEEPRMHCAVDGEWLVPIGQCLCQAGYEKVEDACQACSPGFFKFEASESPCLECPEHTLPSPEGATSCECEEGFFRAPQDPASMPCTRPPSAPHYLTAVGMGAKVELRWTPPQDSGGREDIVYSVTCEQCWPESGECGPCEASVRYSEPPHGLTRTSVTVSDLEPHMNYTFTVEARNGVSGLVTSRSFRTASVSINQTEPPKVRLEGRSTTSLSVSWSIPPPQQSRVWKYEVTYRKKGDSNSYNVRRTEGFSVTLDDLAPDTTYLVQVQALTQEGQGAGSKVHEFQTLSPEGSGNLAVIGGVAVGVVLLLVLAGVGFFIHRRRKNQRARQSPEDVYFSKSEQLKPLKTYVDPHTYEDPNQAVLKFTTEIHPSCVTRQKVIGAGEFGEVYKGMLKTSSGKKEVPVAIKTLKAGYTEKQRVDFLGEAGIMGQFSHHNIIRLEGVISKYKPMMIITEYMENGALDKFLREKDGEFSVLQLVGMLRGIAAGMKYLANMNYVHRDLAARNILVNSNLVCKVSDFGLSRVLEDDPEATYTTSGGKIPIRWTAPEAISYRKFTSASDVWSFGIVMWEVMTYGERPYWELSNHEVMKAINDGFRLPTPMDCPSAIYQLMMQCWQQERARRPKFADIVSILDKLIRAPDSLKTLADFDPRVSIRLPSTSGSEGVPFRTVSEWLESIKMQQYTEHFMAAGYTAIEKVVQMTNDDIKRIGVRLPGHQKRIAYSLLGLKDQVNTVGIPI
# [17] = target: Ephrin type-A receptor 2 (Homo sapiens) (UniProt P29317); details: at 10 µM
# [18] = target: T7, Ephrin type-A receptor 3 (Homo sapiens) (UniProt P29320); details: at 1 µM
# T7 sequence (whole entry): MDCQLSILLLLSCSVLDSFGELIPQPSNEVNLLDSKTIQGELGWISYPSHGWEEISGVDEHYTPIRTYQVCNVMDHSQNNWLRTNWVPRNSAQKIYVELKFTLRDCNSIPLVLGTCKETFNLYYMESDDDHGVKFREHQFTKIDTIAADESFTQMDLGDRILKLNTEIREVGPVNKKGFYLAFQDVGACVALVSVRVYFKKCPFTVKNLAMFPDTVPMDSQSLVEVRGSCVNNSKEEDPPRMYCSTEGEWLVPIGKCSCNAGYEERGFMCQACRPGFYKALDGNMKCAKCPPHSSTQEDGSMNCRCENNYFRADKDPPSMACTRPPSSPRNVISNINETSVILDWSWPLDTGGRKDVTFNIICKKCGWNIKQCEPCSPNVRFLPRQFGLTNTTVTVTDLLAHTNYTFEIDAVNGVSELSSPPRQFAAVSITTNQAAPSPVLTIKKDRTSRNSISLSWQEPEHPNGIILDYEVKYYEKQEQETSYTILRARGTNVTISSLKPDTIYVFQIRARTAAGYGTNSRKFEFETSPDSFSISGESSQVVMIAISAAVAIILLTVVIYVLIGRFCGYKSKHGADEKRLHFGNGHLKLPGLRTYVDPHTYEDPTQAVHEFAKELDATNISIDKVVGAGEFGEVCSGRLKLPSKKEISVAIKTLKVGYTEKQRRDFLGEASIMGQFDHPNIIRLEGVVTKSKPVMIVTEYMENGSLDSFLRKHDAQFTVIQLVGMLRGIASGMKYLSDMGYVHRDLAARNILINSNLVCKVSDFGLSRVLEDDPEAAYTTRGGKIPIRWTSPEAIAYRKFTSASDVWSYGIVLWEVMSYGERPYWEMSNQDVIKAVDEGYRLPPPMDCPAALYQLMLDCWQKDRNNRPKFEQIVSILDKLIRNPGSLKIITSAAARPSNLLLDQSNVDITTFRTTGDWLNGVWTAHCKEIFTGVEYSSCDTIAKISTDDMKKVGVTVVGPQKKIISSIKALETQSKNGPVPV
# Sequence of Death-associated protein kinase 2 (Homo sapiens) (Q9UIK4 whole entry, looked up): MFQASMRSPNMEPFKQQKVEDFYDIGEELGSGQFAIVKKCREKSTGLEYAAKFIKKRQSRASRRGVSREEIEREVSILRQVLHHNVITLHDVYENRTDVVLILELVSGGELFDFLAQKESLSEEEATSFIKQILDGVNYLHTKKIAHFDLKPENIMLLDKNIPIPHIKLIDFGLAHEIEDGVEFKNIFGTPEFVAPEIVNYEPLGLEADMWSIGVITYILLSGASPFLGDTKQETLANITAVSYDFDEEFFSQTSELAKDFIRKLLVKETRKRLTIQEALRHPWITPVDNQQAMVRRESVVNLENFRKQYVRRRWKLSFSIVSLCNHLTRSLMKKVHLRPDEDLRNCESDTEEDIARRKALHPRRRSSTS
# Sequence of Death-associated protein kinase 1 (Homo sapiens) (P53355 whole entry, looked up): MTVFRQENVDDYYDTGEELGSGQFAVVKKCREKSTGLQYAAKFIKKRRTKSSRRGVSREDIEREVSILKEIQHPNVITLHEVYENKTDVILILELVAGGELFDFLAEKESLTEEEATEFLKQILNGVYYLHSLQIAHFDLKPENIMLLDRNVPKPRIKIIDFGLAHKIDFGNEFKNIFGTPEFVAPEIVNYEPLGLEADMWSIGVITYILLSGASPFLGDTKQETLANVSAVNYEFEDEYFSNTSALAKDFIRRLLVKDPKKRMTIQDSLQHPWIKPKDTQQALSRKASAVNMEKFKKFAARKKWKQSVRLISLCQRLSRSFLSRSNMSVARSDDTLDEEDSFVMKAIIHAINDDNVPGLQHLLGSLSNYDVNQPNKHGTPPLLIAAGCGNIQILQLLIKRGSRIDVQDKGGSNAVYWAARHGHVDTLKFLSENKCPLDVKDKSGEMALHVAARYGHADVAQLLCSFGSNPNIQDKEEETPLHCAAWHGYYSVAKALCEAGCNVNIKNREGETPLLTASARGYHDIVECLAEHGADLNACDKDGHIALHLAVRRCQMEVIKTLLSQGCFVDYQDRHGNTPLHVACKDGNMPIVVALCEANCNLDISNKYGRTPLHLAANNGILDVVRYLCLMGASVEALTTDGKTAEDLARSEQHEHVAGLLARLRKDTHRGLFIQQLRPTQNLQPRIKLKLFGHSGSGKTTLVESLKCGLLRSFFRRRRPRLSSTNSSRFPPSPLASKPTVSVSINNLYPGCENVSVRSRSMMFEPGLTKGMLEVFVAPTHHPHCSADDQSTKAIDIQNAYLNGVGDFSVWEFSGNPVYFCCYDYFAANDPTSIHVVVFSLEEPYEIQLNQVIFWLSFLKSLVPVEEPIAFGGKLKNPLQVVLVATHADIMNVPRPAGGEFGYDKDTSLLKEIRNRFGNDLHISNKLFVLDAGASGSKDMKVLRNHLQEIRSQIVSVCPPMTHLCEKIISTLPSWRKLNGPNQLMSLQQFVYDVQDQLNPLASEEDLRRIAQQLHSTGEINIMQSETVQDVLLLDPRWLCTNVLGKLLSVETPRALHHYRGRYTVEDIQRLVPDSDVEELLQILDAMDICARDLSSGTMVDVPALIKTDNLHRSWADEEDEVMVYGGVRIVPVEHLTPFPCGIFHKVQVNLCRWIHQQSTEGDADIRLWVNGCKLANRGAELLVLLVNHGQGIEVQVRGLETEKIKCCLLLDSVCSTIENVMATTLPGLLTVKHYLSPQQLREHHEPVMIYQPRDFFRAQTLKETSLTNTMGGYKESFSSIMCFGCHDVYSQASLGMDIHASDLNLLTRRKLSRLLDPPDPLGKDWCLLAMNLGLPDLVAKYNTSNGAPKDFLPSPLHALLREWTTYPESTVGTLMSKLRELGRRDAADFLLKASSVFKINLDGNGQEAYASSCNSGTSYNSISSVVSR
SMILES,residual activity [1],residual activity [2],residual activity [3],residual activity [4],residual activity [5],residual activity [6],residual activity [7],residual activity [8],residual activity [9],residual activity [10],residual activity [11],residual activity [12],residual activity [13],residual activity [14],residual activity [15],residual activity [16],residual activity [17],residual activity [18]
Ic1cccc(CSc2nnc(-c3ccncc3)o2)c1,76%,96%,100%,100%,97%,86%,82%,82%,81%,100%,3%,87%,60%,95%,88%,90%,91%,96%
CCN(CC)C(=O)c1ccc(Nc2nc(OCC3CCCCC3)c3nc[nH]c3n2)cc1,54%,96%,68%,–,99%,93%,66%,–,–,23%,4%,–,–,60%,8%,77%,42%,–
CC(=O)c1ccc(N2CCOCC2)cc1O,89%,100%,–,75%,74%,112%,97%,112%,130%,–,–,108%,92%,94%,110%,102%,–,107%
Oc1c2ccccc2c2c3c(cccc13)N=N2,68%,87%,43%,116%,51%,93%,92%,–,68%,6%,2%,4%,-5%,67%,42%,88%,60%,75%
Nc1ccc2ncnc(NCCc3ccc(Oc4ccccc4)cc3)c2c1,75%,105%,100%,110%,87%,91%,90%,98%,86%,62%,48%,103%,92%,107%,87%,98%,91%,95%
c1ccc(-c2n[nH]c3c2oc2ccccc23)cc1,98%,–,–,82%,74%,–,–,146%,121%,43%,5%,83%,71%,98%,99%,–,–,–
O=c1cc(-c2cccc3c2Sc2ccccc2S3)oc(N2CCOCC2)c1,81%,106%,89%,118%,85%,93%,100%,120%,105%,106%,93%,101%,95%,105%,94%,100%,82%,100%
Cc1cc(Nc2nc(-c3ccccc3)nc3ccccc23)n[nH]1,17%,56%,11%,99%,69%,71%,41%,111%,79%,42%,14%,–,41%,36%,18%,75%,43%,54%

# Source: ChEMBL document CHEMBL2218924, “A broad activity screen in support of a chemogenomic map for kinase signalling research and drug discovery” (Biochem J, 2013)
